Source: PubChem BioAssay (several laboratories)
Rows were chosen to be rich in hits. Some 1.5% of all compounds tested hit in one or more screens of this group.
PP5 primary – PP5 phosphatase inhibitors, primary screen, biochemical, fluorescence; purified PP5c, OMFP substrate fluorescence; inhibition, % at 6.7 µM; actives 0.18% (n = 320,000); AID 1987, 2009;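 active = inhibition above the campaign's mean inhibition across all tested compounds plus 3 SD, cut at about 9.5% in these data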;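 also: 0% = DMSO only and 100% = 100 µM cantharidin control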
Target sequence (P53041 whole entry, looked up): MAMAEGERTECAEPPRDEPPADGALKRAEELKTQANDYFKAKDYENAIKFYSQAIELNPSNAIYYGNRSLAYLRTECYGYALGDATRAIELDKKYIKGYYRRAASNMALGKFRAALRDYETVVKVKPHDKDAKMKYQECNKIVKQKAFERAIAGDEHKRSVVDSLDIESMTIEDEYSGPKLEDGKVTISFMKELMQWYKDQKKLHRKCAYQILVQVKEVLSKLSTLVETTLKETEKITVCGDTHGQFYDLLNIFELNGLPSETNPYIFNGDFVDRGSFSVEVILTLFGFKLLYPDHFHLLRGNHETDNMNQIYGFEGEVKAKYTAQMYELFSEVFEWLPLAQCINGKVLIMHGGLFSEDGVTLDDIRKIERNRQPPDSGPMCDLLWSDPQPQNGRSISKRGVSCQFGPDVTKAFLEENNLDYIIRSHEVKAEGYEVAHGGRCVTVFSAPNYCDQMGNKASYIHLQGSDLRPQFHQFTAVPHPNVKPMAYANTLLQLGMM
STK33 inh – inhibitors of purified STK33 kinase, primary screen, biochemical, ADP-Glo luminescence, homogeneous, cell-free; actives 0.073% (n = 320,000); AID 2661, 2010; MBP phosphorylation; inhibition, % at 10 µM; Serine/threonine-protein kinase 33 (Homo sapiens), Q9BYT3;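 active = inhibition at or above 25%, using the most active replicate where run in duplicate; inactive = inhibition below 25%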
PP1 counter – PP1-alpha phosphatase inhibitors, primary screen, counter-screen for PP5 inhibitor project, biochemical, fluorescence, OMFP substrate, single point. Serine/threonine-protein phosphatase PP1-alpha catalytic subunit (Homo sapiens), P62136. purified PP1alpha. inhibition, % at 6.7 µM. actives 0.9% (n = 320,000). AID 2235, 2010;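 active = inhibition above the mean inhibition of all tested compounds plus 3 SD, computed separately for each screening campaign, cut at about 15% in these data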
HIF act – HIF pathway transcriptional activators, primary screen, cell-based, U2OS HRE-luciferase, luminescence | U2OS HRE-luciferase reporter; normalized: DMSO 0%, desferrioxamine 100% | activation, % at 7.5 µM (by protocol) | actives 0.32% (n = 300,000);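 active = mean activation of at least 10% of the iron chelator positive control signal, with at least half of replicates also reaching 10%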
Dyrk1A ADPGlo – rat Dyrk1A kinase inhibitors, primary screen, biochemical, single point, plate reader; ADP-Glo luminescence, NFATc1 peptide; inhibition, % at 12.5 µM; actives 0.43% (n = 310,000); AID 504441, 2011; in the data active = inhibition above about 50%;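 also: plate controls were vehicle with enzyme for no effect and no enzyme for full effect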
PP1 inh confirm – PP1 phosphatase inhibitors, confirmation, biochemical, fluorescence, OMFP substrate, triplicate; shares compounds with PP1 counter; purified PP1alpha; inhibition, % at 6.7 µM; actives 52% (n = 1,900);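 active = mean PP1 inhibition above a set limit taken from the earlier primary screen, cut at about 15% in these data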
PP5 inh counter – PP5 phosphatase inhibition by PP1 hits, confirmation, counter-screen for PP1 inhibitor project, biochemical, fluorescence, triplicate | inhibition, % at 6.7 µM | actives 4% (n = 1,900) | AID 2360, 2010 | purified PP5c, OMFP fluorescence | shares compounds with PP1 counter;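 active = mean PP5 inhibition over triplicate wells above about 9.5% taken from the earlier PP1 screen, limit read from the data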
An asterisk follows results filed as active; / = not tested or not shown.

SMILES	PP5 primary	STK33 inh	PP1 counter	HIF act	Dyrk1A ADPGlo	PP1 inh confirm	PP5 inh counter
C#CCOCCOCCOCCNc1nc(N2CCN(C(=O)[C@H]([C@@H](C)CC)n3cc([C@@H](N)CC(C)C)nn3)CC2)nc(N2CCN(C(=O)[C@H](Cc3cc4ccccc4[nH]3)n3cc([C@@H](N)Cc4ccc(O)cc4)nn3)CC2)n1	6.8	-1.8	25.2*	0.1	/	-14.7	6.4
Cc1ccccc1NC(=O)COC(=O)/C=C/c1cn(-c2ccccc2)nc1-c1cccnc1	1.6	-1.1	31.6*	-0.3	2.8	31.7*	-4.4
Cc1cccc(N2CCN(S(=O)(=O)c3ccc4c(c3)CC(=O)N4C)CC2)c1C	0.7	-0.6	17.8*	0.2	5.6	8.4	3.2
CC(C)NS(=O)(=O)c1ccc(CCC(=O)N2CCCCC2)cc1	-0.3	-2.0	-1.1	-0.1	-0.7	/	/
COc1ccc(C)cc1N=Nc1ccc(O)c2ncccc12	/	/	/	4.3	0.4	/	/
Cc1ccc(C)c(NC(=O)COC(=O)c2cc3ccccc3oc2=O)c1	0.6	-1.8	3.6	/	-2.1	/	/
CCc1nnc(NC(=O)c2ccc(S(=O)(=O)N(CC(C)C)CC(C)C)cc2)o1	0.7	0.0	25.5*	/	0.4	29.8*	-1.9
CC(C)=C1C2CCC1C(C(=O)Nc1cc(C)cc(C)c1)C2C(=O)O (stereo not drawn)	-2.2	-0.8	-0.1	-0.3	-1.5	/	/
CCCCN(C)C(=O)c1nc2ccccn2c1CN1CCN(c2ccccn2)CC1	0.7	-2.6	-3.2	-0.2	-7.7	/	/
Cn1nc(C(F)(F)F)c(-c2ccccc2)c1NC(=O)c1nccnc1C(=O)O	1.2	-1.7	24.6*	-0.4	-7.6	-0.5	-2.7
CC1=C(C(=O)Nc2ccccc2C)C2(CCCC2)C(C(N)=O)C(=O)N1 (stereo not drawn)	-2.7	0.2	26.1*	/	2.1	-5.2	-6.1
CCOC(=O)c1cc2occc2n1CC(=O)N1CCCc2ccccc21	3.7	-1.9	2.9	-0.3	2.8	/	/
c1ccc(-c2c(-c3ccccc3)n(Cc3ccco3)c3ncnc(NCCCn4ccnc4)c23)cc1	3.7	0.2	24.1*	0.2	-1.5	14.9	3.1
O=C(OCC(=O)c1ccc(Cl)cc1Cl)c1cnccn1	-2.7	-0.3	-0.6	-29.6	-0.2	/	/
CCC1CCCCN1C(=O)CSc1nnc(-c2c[nH]c3ccccc23)o1 (stereo not drawn)	3.3	-0.4	1.6	0.7	-7.2	/	/
COc1ccc(OC)c(/C=N\NC(=O)c2ccc(-c3ccccc3)cc2)c1	/	-0.1	/	/	-2.5	/	/
CCc1cccc(C)c1NC(=O)C1CCCN1C(=O)NCc1ccccc1 (stereo not drawn)	1.0	-1.7	-1.6	-7.9	-1.9	/	/
C=CCN(CC=C)S(=O)(=O)c1ccc(C(=O)Nc2nnc(CSC)o2)cc1	0.0	-0.2	22.0*	-0.2	3.5	18.6*	6.6
CCOCc1nnc(NC(=O)c2cc(Cl)ccc2OC)s1	3.8	-2.0	-1.3	0.6	1.5	/	/
COc1ccc(/C=N/NC(=O)c2ccc(NC(C)=O)cc2)cc1COc1ccc(F)cc1F	1.5	-0.1	21.8*	-1.7	0.4	12.1	-2.0
N=c1c2c(-c3ccccc3)c(-c3ccccc3)n(Cc3ccco3)c2ncn1Cc1ccccc1	0.9	-0.8	28.4*	2.7	1.0	1.4	-0.9
O=C(Nc1nnc(C2CC2)o1)c1ccc(S(=O)(=O)N2CCc3ccccc3C2)cc1	-2.0	0.1	30.1*	0.0	-4.3	31.0*	-1.0
COc1cccc(/C=N/NC(=O)c2[nH]c(C)c(C(=O)N/N=C/c3cccc(OC)c3O)c2C)c1O	3.3	-0.9	24.7*	1.6	1.1	28.2*	-2.5
CCOC(=O)C1(Cc2ccc(OC)cc2)CCN(C(=O)c2ccoc2C)CC1	-0.2	-2.0	4.8	-6.8	-5.5	/	/
C#CCOCCOCCOCCNc1nc(N2CCN(C(=O)CCCCCCCCCCNC(=O)[C@@H](CCSC)n3cc(CCO)nn3)CC2)nc(N2CCN(C(=O)CCCCCCCCCCNC(=O)[C@H](CO)n3cc(CCCCCN)nn3)CC2)n1	2.0	9.2	49.1*	/	-1.2	48.9*	0.1
SMILES	PP5 primary	STK33 inh	PP1 counter	HIF act	Dyrk1A ADPGlo	PP1 inh confirm	PP5 inh counter
COc1nc(-c2ccccc2)ccc1-c1noc(COc2ccccc2)n1	1.5	-1.4	19.4*	-0.3	-1.2	14.7	-0.8
COc1ccc(C(=O)c2sc3nc(-c4ccccc4)ccc3c2N)cc1OC	0.1	-0.9	19.7*	0.8	-4.8	13.2	-4.3
COc1ccc(NS(=O)(=O)c2ccc(N/N=C(\C)c3ccncc3)c([N+](=O)[O-])c2)cc1	4.4	-1.2	24.0*	-0.9	-6.0	16.0*	5.7
Cc1ccccc1-n1c(SCC(=O)N2CCN(c3ccccn3)CC2)nnc1N1CCOCC1	2.4	-0.9	-2.1	/	6.8	/	/
CC(NCC(O)c1ccc([N+](=O)[O-])cc1)C12CC3CC(CC(C3)C1)C2 (stereo not drawn)	-1.6	-1.3	-1.8	0.2	9.5	/	/
C#CCOCCOCCOCCNc1nc(N2CCN(C(=O)C(Cc3ccc(O)cc3)n3cc(C(N)CC(C)C)nn3)CC2)nc(N2CCN(C(=O)C(Cc3cc4ccccc4[nH]3)n3cc(C(N)C(C)CC)nn3)CC2)n1 (stereo not drawn)	2.5	0.1	19.7*	2.0	/	-24.4	-4.2
COc1cc2sc3cc(NCCCN4CCOCC4)ccc3c(=O)c2cc1OC	/	15.3	/	/	21.6	/	/
CCN(CC)CCNC(=O)c1cc2cc(Br)ccc2s1	0.4	0.1	-4.8	-0.5	/	/	/
